PrP UTR inh: inhibition of PrP 5' UTR reporter expression. cell-based PrP 5' UTR mRNA reporter, plate reader. inhibition, % (no concentration beside the values). 0.35% of 340,000 active; in the data active = inhibition above about 52%; note: 0 = median of the neutral control wells
Y pestis TopoI: inhibitors of Yersinia pestis topoisomerase I | activity, % at 10 µM | Y. pestis Topo-I cleavage product accumulation, plate reader | 0.064% of 360,000 active; in the data active = activity above about 50%, passing the limit was not always enough; inconclusive = no clear call, values can overlap the other calls
TcdB GH inh: inhibitors of Clostridioides difficile toxin B glycohydrolase. P18177. TcdB glycohydrolase enzymatic assay, plate reader. inhibition, % at 9.99 µM. 0.24% of 350,000 active; in the data active = inhibition above about 10%
Target sequence (P18177 whole entry, looked up): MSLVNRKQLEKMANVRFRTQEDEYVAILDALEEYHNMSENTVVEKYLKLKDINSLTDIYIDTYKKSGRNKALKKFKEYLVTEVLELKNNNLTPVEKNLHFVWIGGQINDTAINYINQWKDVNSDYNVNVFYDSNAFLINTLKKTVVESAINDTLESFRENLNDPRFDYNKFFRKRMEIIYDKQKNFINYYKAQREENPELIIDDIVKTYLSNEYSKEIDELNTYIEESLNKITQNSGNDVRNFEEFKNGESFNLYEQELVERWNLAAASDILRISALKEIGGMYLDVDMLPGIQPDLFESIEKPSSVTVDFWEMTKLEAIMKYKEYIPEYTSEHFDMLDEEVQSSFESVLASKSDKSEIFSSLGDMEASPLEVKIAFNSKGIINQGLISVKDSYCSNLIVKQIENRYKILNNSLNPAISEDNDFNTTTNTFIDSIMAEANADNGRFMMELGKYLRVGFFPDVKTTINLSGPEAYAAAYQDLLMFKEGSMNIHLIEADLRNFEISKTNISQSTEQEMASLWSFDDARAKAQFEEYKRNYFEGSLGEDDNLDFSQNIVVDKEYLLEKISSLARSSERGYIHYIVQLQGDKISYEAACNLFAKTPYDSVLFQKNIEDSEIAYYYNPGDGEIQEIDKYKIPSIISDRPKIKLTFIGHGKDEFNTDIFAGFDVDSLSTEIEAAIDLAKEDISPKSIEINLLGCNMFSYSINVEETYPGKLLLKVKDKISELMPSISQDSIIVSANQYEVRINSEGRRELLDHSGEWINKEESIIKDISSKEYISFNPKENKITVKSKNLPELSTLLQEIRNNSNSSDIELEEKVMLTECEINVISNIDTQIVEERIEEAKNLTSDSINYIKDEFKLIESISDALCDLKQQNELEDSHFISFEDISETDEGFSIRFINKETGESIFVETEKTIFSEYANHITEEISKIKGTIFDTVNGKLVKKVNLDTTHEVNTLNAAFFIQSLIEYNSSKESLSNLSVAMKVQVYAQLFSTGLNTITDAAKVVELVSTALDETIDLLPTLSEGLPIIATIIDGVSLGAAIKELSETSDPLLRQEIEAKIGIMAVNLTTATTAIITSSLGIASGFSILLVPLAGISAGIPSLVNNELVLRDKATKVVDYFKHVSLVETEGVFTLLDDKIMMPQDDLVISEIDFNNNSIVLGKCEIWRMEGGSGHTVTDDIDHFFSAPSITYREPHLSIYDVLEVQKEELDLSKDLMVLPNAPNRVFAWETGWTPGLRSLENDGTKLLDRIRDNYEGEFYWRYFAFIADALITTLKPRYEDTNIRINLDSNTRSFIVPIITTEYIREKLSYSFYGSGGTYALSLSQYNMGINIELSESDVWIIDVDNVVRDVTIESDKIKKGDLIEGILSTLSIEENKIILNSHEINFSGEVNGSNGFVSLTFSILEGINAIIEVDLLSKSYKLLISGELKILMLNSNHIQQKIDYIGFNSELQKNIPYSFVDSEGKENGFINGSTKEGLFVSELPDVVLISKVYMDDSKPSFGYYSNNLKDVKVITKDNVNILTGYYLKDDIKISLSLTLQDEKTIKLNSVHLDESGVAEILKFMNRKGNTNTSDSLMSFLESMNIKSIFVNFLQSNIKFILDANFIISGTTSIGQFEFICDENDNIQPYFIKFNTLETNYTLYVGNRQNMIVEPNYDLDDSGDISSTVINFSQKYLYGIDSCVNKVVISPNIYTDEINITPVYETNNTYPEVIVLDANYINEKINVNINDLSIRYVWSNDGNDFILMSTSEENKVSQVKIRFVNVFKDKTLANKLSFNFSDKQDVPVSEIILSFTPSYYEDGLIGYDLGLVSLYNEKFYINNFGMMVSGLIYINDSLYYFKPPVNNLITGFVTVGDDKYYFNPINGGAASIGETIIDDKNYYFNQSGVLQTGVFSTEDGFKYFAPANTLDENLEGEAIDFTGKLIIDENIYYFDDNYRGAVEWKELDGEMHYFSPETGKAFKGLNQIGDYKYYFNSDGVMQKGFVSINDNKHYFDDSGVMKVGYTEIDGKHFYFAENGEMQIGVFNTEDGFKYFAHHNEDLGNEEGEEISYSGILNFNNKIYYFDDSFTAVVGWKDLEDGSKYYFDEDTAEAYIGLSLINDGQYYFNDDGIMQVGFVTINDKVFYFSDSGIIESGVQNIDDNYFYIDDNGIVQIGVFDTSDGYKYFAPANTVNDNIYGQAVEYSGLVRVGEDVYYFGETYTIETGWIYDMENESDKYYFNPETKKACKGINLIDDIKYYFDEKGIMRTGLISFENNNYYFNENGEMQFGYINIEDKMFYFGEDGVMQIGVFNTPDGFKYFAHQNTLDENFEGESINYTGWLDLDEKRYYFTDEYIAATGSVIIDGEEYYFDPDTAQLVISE
Mtb BioA inh: blocks M. tuberculosis BioA enzyme activity | purified M. tuberculosis BioA enzyme, plate reader | inhibition, % at 9.99 µM | 0.096% of 360,000 active | AID 602481; in the data active = inhibition above about 40%; inconclusive = no clear call, values can overlap the other calls
PrP UTR cherry: prion 5' UTR mRNA inhibition, cherry-pick retest; shares compounds with PrP UTR inh; cell-based prion protein 5' UTR reporter, plate reader; inhibition, % at 2.5 µM; 48% of 1,100 active; AID 504592; in the data active = inhibition above about 54%; inconclusive = no clear call, values can overlap the other calls
An asterisk follows results filed as active. Sampled rows, rich in hits. Any-hit rate of the full collection: about 0.57%.

Results for O=C(N[C@@H]1CC[C@@H](CCNS(=O)(=O)Cc2ccccc2)O[C@H]1CO)c1ccccc1F ?
TcdB GH inh: -0.4; Mtb BioA inh: 4.9

How did Cc1ccc(Nc2nc(-c3c(C)nc4ncccn34)cs2)cc1 do in these assays?
PrP UTR inh: 66.8*; Y pestis TopoI: 27.5; Mtb BioA inh: 2.7; PrP UTR cherry: 88.7*

Results for CC(C)c1ccc(OCC(=O)NNC(=O)c2cnccn2)cc1 ?
PrP UTR inh: 61.7*; Y pestis TopoI: -1.7; TcdB GH inh: 1.7; PrP UTR cherry: 2.8

What do the screens show for `O=C(CCN1CCCCC1)N[C@H]1CC[C@H](CCn2cc(-c3ccccc3)nn2)O[C@@H]1CO`?
TcdB GH inh: -5.3; Mtb BioA inh: -1.8

What do the screens show for `C[C@@H]1CN([C@@H](C)CO)S(=O)(=O)c2ccc(C3=CCCC3)cc2O[C@@H]1CN(C)Cc1ccccn1`?
TcdB GH inh: 1.0; Mtb BioA inh: -1.2

How did COc1ccc2c3c([nH]c2c1)[C@H](CO)N(C(=O)Nc1ccc(F)cc1)CC31CCN(S(=O)(=O)c2cccc(C)c2)CC1 do in these assays?
TcdB GH inh: -0.3

What do the screens show for `CCN1C/C(=C\c2cccc([N+](=O)[O-])c2)C(=O)/C(=C/c2cccc([N+](=O)[O-])c2)C1`?
PrP UTR inh: 63.0*; Y pestis TopoI: -5.3; TcdB GH inh: -3.8; Mtb BioA inh: -1.9; PrP UTR cherry: 60.8*

What do the screens show for `COc1cccc(-c2nc3n(n2)C(c2cccs2)C(C(=O)Nc2cccnc2)=C(C)N3)c1` (stereo unspecified)?
PrP UTR inh: 85.2*; Y pestis TopoI: -3.0; TcdB GH inh: 0.3; Mtb BioA inh: 6.4; PrP UTR cherry: 4.7

What do the screens show for `COc1ccc(-c2cc(-c3cccs3)c(C#N)c(SCC(=O)NCc3ccco3)n2)cc1`?
PrP UTR inh: 67.9*; Y pestis TopoI: 5.4; Mtb BioA inh: 0.0; PrP UTR cherry: 86.5*

How did O=C(NC1CCCCC1)c1csnn1 do in these assays?
PrP UTR inh: 84.5*; Y pestis TopoI: 2.3; TcdB GH inh: 1.4; PrP UTR cherry: -0.6

How did COc1cc(/C=N/NC(=O)c2cc(C)oc2C)ccc1O do in these assays?
PrP UTR inh: -7.7; Y pestis TopoI: 1.1; TcdB GH inh: 3.6; Mtb BioA inh: -1.7

What do the screens show for `COC(=O)c1ccc(CCc2cc(O)c(Br)cc2O)cc1`?
PrP UTR inh: 86.8*; Y pestis TopoI: -8.7; TcdB GH inh: -16.2; PrP UTR cherry: -28.6

Results for CC(=NNC(=S)N(Cc1ccccn1)Cc1ccccn1)c1cnccn1 ?
PrP UTR inh: 79.9*; Y pestis TopoI: 7.9; TcdB GH inh: -2.3; PrP UTR cherry: 58.0*

Results for CO[C@H]1CN(C)C(=O)c2cc(NC(=O)C3CC3)ccc2OC[C@@H](C)N(C(=O)C2CCCCC2)C[C@@H]1C ?
TcdB GH inh: -1.6; Mtb BioA inh: -0.5

Results for Nc1nc(-c2ccc(NC(=O)c3ccco3)cc2)cs1 ?
PrP UTR inh: 66.5*; Y pestis TopoI: -2.9; TcdB GH inh: -4.0; Mtb BioA inh: 0.3; PrP UTR cherry: 16.5

What do the screens show for `O=C(C[C@H]1CC[C@H](NC(=O)CC2CC2)[C@H](CO)O1)NCc1ccccc1`?
TcdB GH inh: -0.3

What do the screens show for `O=[N+]([O-])c1nn(-c2ccc3c(c2)OCCO3)n(O)c1=Nc1ccccc1`?
PrP UTR inh: 81.3*; Y pestis TopoI: -3.0; TcdB GH inh: 0.8; PrP UTR cherry: 78.4*

Results for Cc1c(N(C)CS(=O)(=O)O)c(=O)n(-c2ccccc2)n1C ?
PrP UTR inh: 57.8*; Y pestis TopoI: -1.5; TcdB GH inh: -11.8; Mtb BioA inh: 0.3; PrP UTR cherry: -25.6

How did COc1ccc(Cl)cc1NC(=O)CCn1cnc2ccccc2c1=O do in these assays?
PrP UTR inh: 70.5*; Y pestis TopoI: 2.8; Mtb BioA inh: 0.5; PrP UTR cherry: -10.3

How did CC(O)C1C=CC=CC(=O)OC2CC3OC4C5OC5(C)C(O)CC4(COC(=O)C(O)C(C)CCO1)C2(C)C31CO1 (stereo unspecified) do in these assays?
PrP UTR inh: 70.1*; Y pestis TopoI: -0.4; TcdB GH inh: 1.0; PrP UTR cherry: 82.8*

What do the screens show for `c1ccc(-c2nn3c(C4CCCCC4)nnc3s2)nc1`?
PrP UTR inh: -15.5; Y pestis TopoI: 5.2; Mtb BioA inh: 0.8

Results for Cn1cnc(S(=O)(=O)N2CCCCN3[C@H](CO)[C@H](c4ccc(C5=CCCC5)cc4)[C@@H]3C2)c1 ?
TcdB GH inh: -1.1; Mtb BioA inh: -5.9

Results for CN1C(CCl)Nc2cc(Cl)c(S(N)(=O)=O)cc2S1(=O)=O (stereo unspecified) ?
PrP UTR inh: 76.7*; Y pestis TopoI: 1.6; TcdB GH inh: 0.6; Mtb BioA inh: 4.3; PrP UTR cherry: -14.9

How did CCNC(=O)C[C@H]1CC[C@@H]2[C@@H](COc3ccc(NC(=O)Nc4ccccc4F)cc3C(=O)N2C)O1 do in these assays?
TcdB GH inh: 2.5; Mtb BioA inh: -0.1

How did Cc1cc(C=C2C(=O)c3ccccc3C2=O)c(C)n1-c1ccccc1 do in these assays?
PrP UTR inh: 75.4*; Y pestis TopoI: 3.0; Mtb BioA inh: 6.5; PrP UTR cherry: 61.8*

What do the screens show for `CN(C)CCNc1ccc2ncn3c4ccc(O)cc4c(=O)c1c23`?
PrP UTR inh: 93.1*; Y pestis TopoI: -41.6; TcdB GH inh: -10.9; PrP UTR cherry: 59.7*

Results for CCn1c(SCC(=O)Nc2cc(C)on2)nnc1-c1cccc(C)c1 ?
PrP UTR inh: -47.5; Y pestis TopoI: 10.7; TcdB GH inh: 0.1; Mtb BioA inh: 6.0

Results for O=C(c1ccc2c(c1)OCO2)N1CCN(c2ccc(Cl)cc2)CC1 ?
PrP UTR inh: -22.5; Y pestis TopoI: 38.7

What do the screens show for `CCNC(=S)NNC(=O)c1cc(-c2ccc(OCC)cc2)nc2ccccc12`?
PrP UTR inh: 58.4*; Y pestis TopoI: -0.5; TcdB GH inh: 2.0; PrP UTR cherry: 26.6

Results for CN1c2ccc(-c3ccccc3)cc2[C@@H]2[C@@H](CCN2C(=O)c2ccccc2)[C@@H]1CO ?
TcdB GH inh: -9.0; Mtb BioA inh: -1.4

Results for C[C@@H]1CN([C@@H](C)CO)C(=O)c2cccc(NC(=O)NC3CCCCC3)c2O[C@H]1CN(C)C(=O)Nc1ccc2c(c1)OCO2 ?
TcdB GH inh: -0.5; Mtb BioA inh: 1.7

Results for CCCC(=O)Nc1ccc2c(c1)OC[C@H](C)N(C(=O)C1CCCC1)C[C@H](C)[C@H](OC)CN(C)C2=O ?
TcdB GH inh: 1.3; Mtb BioA inh: -0.4

What do the screens show for `C[C@H]1CN([C@@H](C)CO)C(=O)c2cccc(NC(=O)CCCCCC(=O)Nc3ccccc3N)c2O[C@@H]1CN(C)Cc1ccc(Oc2ccccc2)cc1`?
TcdB GH inh: 0.4

How did CN(C)Cc1cc(C(C)(C)C)cc(N2CCOCC2)c1O do in these assays?
PrP UTR inh: -5.6; Y pestis TopoI: 4.4; TcdB GH inh: -11.2; Mtb BioA inh: 0.7

Screens: PubChem BioAssay, Broad Institute
